According to paper PMC11062922 (Nature Chemical Biology, 2023):
Where two headings read alike, the source gives them in different places.

Experiments:
ACOX1 = test system: ACOX1; parameters: species or system human, MV4-11 + K-562 + COLO205 + SK-N-BE2 + OVCAR-8; settings: read-out: apparent Kd, n = 1
CSNK2A2 = test system: CSNK2A2; parameters: species or system human, MV4-11 + K-562 + COLO205 + SK-N-BE2 + OVCAR-8; settings: read-out: apparent Kd, n = 1
EGFR = test system: EGFR; parameters: species or system human, MV4-11 + K-562 + COLO205 + SK-N-BE2 + OVCAR-8; settings: read-out: apparent Kd, n = 1
RIPK2 = test system: RIPK2; parameters: species or system human, MV4-11 + K-562 + COLO205 + SK-N-BE2 + OVCAR-8; settings: read-out: apparent Kd, n = 1
FRK = test system: FRK; parameters: species or system human, MV4-11 + K-562 + COLO205 + SK-N-BE2 + OVCAR-8; settings: read-out: apparent Kd; compound concentrations: 100 nM and 1000 nM (sheet 'Samples'), CATDS: 5.2265489654336902E-2; n = 1
GAK = test system: GAK; parameters: species or system human, MV4-11 + K-562 + COLO205 + SK-N-BE2 + OVCAR-8; settings: read-out: apparent Kd; compound concentrations: 100 nM and 1000 nM (sheet 'Samples'), CATDS: 9.1160563566663896E-2; n = 1
HCK = test system: HCK; parameters: species or system human, MV4-11 + K-562 + COLO205 + SK-N-BE2 + OVCAR-8; settings: read-out: apparent Kd, compound concentrations: 100 nM and 1000 nM (sheet 'Samples'), n = 1
Q6ZSR9 = Q6ZSR9 (human, UniProt Q6ZSR9); parameters: species or system MV4-11 + K-562 + COLO205 + SK-N-BE2 + OVCAR-8; settings: read-out: apparent Kd; compound concentrations: 100 nM and 1000 nM (sheet 'Samples'), CATDS: 3.9115403920336002E-2; n = 1
Q6ZSR9, sequence (Q6ZSR9 whole entry, looked up): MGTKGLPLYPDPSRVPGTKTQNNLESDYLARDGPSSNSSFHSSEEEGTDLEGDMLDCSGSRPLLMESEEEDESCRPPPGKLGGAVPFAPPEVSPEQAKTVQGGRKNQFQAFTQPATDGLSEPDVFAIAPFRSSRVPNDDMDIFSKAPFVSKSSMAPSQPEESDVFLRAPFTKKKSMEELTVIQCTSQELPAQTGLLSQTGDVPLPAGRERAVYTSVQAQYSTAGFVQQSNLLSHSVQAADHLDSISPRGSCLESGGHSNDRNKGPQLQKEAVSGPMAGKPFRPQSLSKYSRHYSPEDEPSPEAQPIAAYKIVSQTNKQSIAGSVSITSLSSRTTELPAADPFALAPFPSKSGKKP

RIPK3 = test system: RIPK3; parameters: species or system human, MV4-11 + K-562 + COLO205 + SK-N-BE2 + OVCAR-8; settings: read-out: apparent Kd; compound concentrations: 100 nM and 1000 nM (sheet 'Samples'), CATDS: 0.107109560808048; n = 1
YES1 = test system: YES1; parameters: species or system human, MV4-11 + K-562 + COLO205 + SK-N-BE2 + OVCAR-8; settings: read-out: apparent Kd; compound concentrations: 100 nM and 1000 nM (sheet 'Samples'), CATDS: 0.19959075009265401; n = 1
CLK1 = test system: CLK1; parameters: species or system human, MV4-11 + K-562 + COLO205 + SK-N-BE2 + OVCAR-8; settings: read-out: apparent Kd; compound concentrations:100 nM and 1000 nM (sheet 'Samples'); n = 1
[1] = compound concentrations:100 nM and 1000 nM (sheet 'Samples')

**Q.** Cc1ccc(C(=O)NC2CC2)cc1-c1ccc2[nH]ncc2c1 [GW820759X] was tested. Which potency estimated from few doses (ACOX1; compound concentrations: 100 nM and 1000 nM (sheet 'Samples'), CATDS: 0.303559006930335) did it give?
**A.** 1410 nM

**Q.** For Cc1ccc(CC(=O)N2CCc3cc(-c4cn(C)c5ncnc(N)c45)ccc32)cc1 [GSK2634758A], which potency estimated from few doses (ACOX1; compound concentrations: 100 nM and 1000 nM (sheet 'Samples'), CATDS: 0.17317335895949701) is on record?
**A.** 1310 nM

**Q.** How did the potency estimated from few doses (CSNK2A2; [1]) turn out when CCS(=O)(=O)c1ccc(OC)c(Nc2ncc(-c3cccc(F)c3)o2)c1 [GW621970X_KCGS] was run?
**A.** 2010 nM

**Q.** With Cc1[nH]nc2c1N=C(c1ccccc1Cl)c1cc([N+](=O)[O-])ccc1N2 [RO0274406-000] as the molecule, how does the potency estimated from few doses (ACOX1; compound concentrations: 100 nM and 1000 nM (sheet 'Samples'), CATDS: 6.8791722684654694E-2) read?
**A.** 1400 nM

**Q.** For Cl.Oc1ccc2ncnc(Nc3ccc(OCc4ccccc4)cc3)c2c1 [GI262866A], which potency estimated from few doses (ACOX1; [1]) is on record?
**A.** 830 nM

**Q.** What about the potency estimated from few doses (EGFR; [1]) of the same molecule?
**A.** 106 nM

**Q.** What about the potency estimated from few doses (RIPK2; [1]) of the same molecule?
**A.** 923 nM

**Q.** With Cn1cc(C2=C(c3ccccc3[N+](=O)[O-])C(=O)NC2=O)c2ccccc21 [RO0317753-000] as the molecule, how does the potency estimated from few doses (ACOX1; compound concentrations: 100 nM and 1000 nM (sheet 'Samples'), CATDS: 8.6924247533373397E-2) read?
**A.** 891 nM

**Q.** How did the potency estimated from few doses (ACOX1; compound concentrations: 100 nM and 1000 nM (sheet 'Samples'), CATDS: 0.172971631917821) turn out when CCCN1CCC(Oc2cc(Nc3nc(Nc4cccc(F)c4C(N)=O)c4cc[nH]c4n3)c(OC)cc2Cl)CC1 [GSK1713088A] was run?
**A.** 2220 nM

**Q.** With COc1ccc(C2=C(Nc3cccc(O)c3)C(=O)NC2=O)cc1 [SB-390766] as the molecule, how does the potency estimated from few doses (ACOX1; [1]) read?
**A.** 861 nM

**Q.** Cn1cc(C2=C(c3cccc([N+](=O)[O-])c3)C(=O)NC2=O)c2ccccc21 [RO0317474-000] was tested. Which potency estimated from few doses (ACOX1; compound concentrations: 100 nM and 1000 nM (sheet 'Samples'), CATDS: 0.177541909552099) did it give?
**A.** 937 nM

**Q.** Which results are given for COc1cc(N2CCN(C(C)C)CC2)ccc1Nc1nc(Nc2cccc(F)c2C(=O)O)c2cc[nH]c2n1 [GSK1819799A]?
**A.** potency estimated from few doses (FRK): 1130 nM; potency estimated from few doses (GAK): 352 nM

**Q.** Which potency estimated from few doses (ACOX1; compound concentrations: 100 nM and 1000 nM (sheet 'Samples'), CATDS: 3.3243349000795501E-2) does the source give for COc1ccc(C2=C(c3cn(C)c4ccccc34)C(=O)NC2=O)cc1OC [RO3206363-000] here?
**A.** 1570 nM

**Q.** What about the potency estimated from few doses (CSNK2A2; compound concentrations: 100 nM and 1000 nM (sheet 'Samples'), CATDS: 3.3167701686651403E-2) of the same molecule?
**A.** 1580 nM

**Q.** What about the potency estimated from few doses (HCK; CATDS: 3.6036002051639801E-2) of the same molecule?
**A.** 1170 nM

**Q.** And the potency estimated from few doses (Q6ZSR9)?
**A.** 898 nM

**Q.** Which potency estimated from few doses (ACOX1; compound concentrations: 100 nM and 1000 nM (sheet 'Samples'), CATDS: 0.17026663208719101) does the source give for Cl.Fc1cccc(COc2ccc(Nc3ncnc4cc(-c5ccc[nH]5)sc34)cc2Cl)c1 [GW693881A] here?
**A.** 1170 nM

**Q.** And the potency estimated from few doses (EGFR; compound concentrations: 100 nM and 1000 nM (sheet 'Samples'), CATDS: 0.260445959414705)?
**A.** 495 nM

**Q.** How did the potency estimated from few doses (ACOX1; compound concentrations: 100 nM and 1000 nM (sheet 'Samples'), CATDS: 0.35170736518262402) turn out when O=C1Nc2ccc(F)cc2/C1=C/c1ccc[nH]1 [RO0272148-000] was run?
**A.** 1160 nM

**Q.** Cn1cc(C2=C(c3cn(CCCN/C(N)=N/[N+](=O)[O-])c4ccccc34)C(=O)NC2=O)c2ccccc21 [RO0318161-000] was tested. Which potency estimated from few doses (ACOX1; compound concentrations: 100 nM and 1000 nM (sheet 'Samples'), CATDS: 0.32839321732103) did it give?
**A.** 1100 nM

**Q.** With COc1ccccc1C(=O)c1cnc(NC2CCN(S(C)(=O)=O)CC2)nc1N [RO4514610-000] as the molecule, how does the potency estimated from few doses (ACOX1; [1]) read?
**A.** 2190 nM

**Q.** With CC(=O)Nc1ccc2c(C3=C(c4cn(C)c5ccccc45)C(=O)NC3=O)cn(C)c2c1 [RO0317596-000] as the molecule, how does the potency estimated from few doses (ACOX1; compound concentrations: 100 nM and 1000 nM (sheet 'Samples'), CATDS: 0.20475693554228799) read?
**A.** 453 nM

**Q.** With Cc1ccc(NC(=O)Nc2ccccc2)cc1-c1ccc(C(=O)Nc2ccncc2)cc1 [GSK1398471A] as the molecule, how does the potency estimated from few doses (HCK; CATDS: 0.185556916463613) read?
**A.** 507 nM

**Q.** What about the potency estimated from few doses (RIPK2; compound concentrations: 100 nM and 1000 nM (sheet 'Samples'), CATDS: 0.252300510926462) of the same molecule?
**A.** 310 nM

**Q.** What about the potency estimated from few doses (RIPK3) of the same molecule?
**A.** 1620 nM

**Q.** And the potency estimated from few doses (YES1)?
**A.** 448 nM

**Q.** How did the potency estimated from few doses (ACOX1; [1]) turn out when COc1cc(F)c(F)c(F)c1C(=O)c1cnc(NC2CCN(S(C)(=O)=O)CC2)nc1N [RO4600703-000] was run?
**A.** 1010 nM

**Q.** And the potency estimated from few doses (CLK1)?
**A.** 729 nM
